# Compound activity deposited in PubChem BioAssay by National Center for Advancing Translational Sciences (NCATS).
# Epigenetic derep – Quantitative High-Throughput Screen for Regulators of Epigenetic Control; actives 0.2% (n = 280,000); murine LDR cells, GFP reporter derepression, 30 h; Potency, µM (highest dose often 53.9 µM), for the others: at the highest dose GFP activation, most hits filed as activators; note: % of control where 0% means no effect; nearly all actives have a fitted effect of over 60% in size
#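 Readout is the number of GFP-expressing murine LDR cells, counted by cytometry following washing. Cells were treated with compound for 30 h at 37 C; the stably integrated CMV-GFP locus is normally silent.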
# Nrf2 block – Nrf2 qHTS screen for inhibitors; A549 ARE-Fluc reporter, luciferase luminescence, 18-24 h; Potency, µM (doses to about 46 µM), for the others: at the highest dose activity change, negative = inhibition, most hits filed as inhibitors; actives 2.1% (n = 360,000); note: % is set by controls: 0 for no effect and ±100 for the full control effect; nearly all actives have a fitted effect of over 60% in size
#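 Concentration-response testing used A549 ARE_Fluc cells at 5000 cells/well. Following an 18-24 h compound incubation, viability was read by fluorescence (Ex 405/Em 525) and luciferase output by luminescence.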
# PINK1 expr mod – A Quantitative High throughput Screen to Identify Chemical Modulators of PINK1 Expression; Potency, µM (top dose mostly 76.6 µM), without a hit: at the highest dose activation (PINK1 increase), usual class: activators; actives 0.2% (n = 410,000); PINK1 immunofluorescence, high-content cytometry, 24 h; AID 624263, 2012; active = well fitted activation curve with a large enough effect; inconclusive = small, poorly fitted or top-dose-only effect; cell line not stated here; note: % of control where 0% means no effect; nearly all actives have a fitted effect of over 65% in size
#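 Measures PINK1 amount and localization on or inside mitochondria by immunofluorescence. Stable cells get compounds at 5 concentrations for 24 hours before fixation and staining; CCCP controls included.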
# Nrf2 ARE act – qHTS of Nrf2 Activators | Potency, µM (doses to about 46.1 µM), for inactives: at the highest dose activation, actives largely listed as activators | actives 0.31% (n = 410,000) | AREc32 ARE-luciferase reporter (MCF7-derived line), luminescence, 24 h; note: % of control where 0% means no effect; nearly all actives have a fitted effect of over 65% in size
#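 Cells of the AREc32 ARE-luciferase line are plated in OPTI-MEM containing 5% FBS and left overnight at 37 deg C. Compounds are pinned in, incubation continues 24 hr, and firefly luciferase signal is then measured.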
# A549 viability – Nrf2 qHTS screen for inhibitors: counterscreen for cytotoxicity; A549 ARE-Fluc cells, CellTiter-Fluor viability, 18-24 h; Potency, µM (doses to about 46 µM), for the others: at the top dose activity change, negative = cytotoxicity, usual class: inhibitors; actives 0.16% (n = 390,000); AID 504648, 2011; note: % is set by controls: 0 for no effect and ±100 for the full control effect
#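 A549 ARE-Fluc cells in 5% FBS OPTI-MEM, 5000 cells/well, rested 2 h then exposed to compounds in concentration-response for 18-24 h at 37 °C. Viability by CellTiter-Fluor fluorescence (Ex 405/Em 525) after 30 min; luciferase luminescence (BugLite, 15 min, RT) read afterwards.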
# An asterisk follows results filed as active; ? = inconclusive; . = no result shown; [ ] = another dose, or the depositor's remark. Compounds with a hit are over-represented: about 2.4% of the library has one in this group of screens. Unless noted, calls come from the whole dose curve; as a rule, active = well fitted curve in the direction sought with a large enough effect; inconclusive = small, poorly fitted or top-dose-only effect, or another doubt; inactive = no such curve, though single readings can be large; an effect the other way counts as inactive or inconclusive. Potency is the fitted concentration of half-maximal effect.
SMILES,Epigenetic derep,Nrf2 block,PINK1 expr mod,Nrf2 ARE act,A549 viability
Cc1ncc2c(c1CNC(=O)c1ccc3c(c1)OCO3)CCN(C(=O)c1noc3c1CCCC3)C2,.,.,0%,.,.
CC(=O)N1c2ccc(S(=O)(=O)N3CCC(C(=O)Nc4ncccc4C)CC3)cc2CC1C (configuration not stated),.,20%,0%,0%,12%
COCCCN(C(=O)c1ccc(N2CCCC2=O)cc1)c1c(N)n(Cc2ccccc2)c(=O)[nH]c1=O,.,19%,0%,0%,-5%
CCN1C(=O)/C(=C2\C=Cc3cc(C)ccc3N2CC)OC1=S,-1%,-2%,4%,0%,-15%
N=c1c2c(n(Cc3ccc(Cl)cc3)c3c1CCC3)CCC2,1%,?,?,0%,-4%
Cc1ccc(C(=O)N2c3ccccc3N(Cc3ccccc3)C(=O)C2(C)C)cc1,5%,12µM*,.,1%,-13%
Cc1ccc(C(=O)Nc2cnn(-c3ccc(C(=O)N(C)Cc4n[nH]c5c4CCCC5)cc3)c2)c(C)c1,.,.,-1%,.,.
CC(=O)Nc1ccc(N=Nc2ccccc2)cc1,0%,?,17%,3%,-13%
Clc1ccc(-n2nnnc2-c2cnc(-c3ccncc3)nc2-c2cccs2)cc1,0%,?,-3%,0%,-14%
CCOc1ccc(OCC)c(NC(=O)CSc2nc3cccnc3n2C)c1,3%,?,-1%,3%,-2%
C#CCOCCOCCOCCNc1nc(N2CCN(C(=O)CCCCCCCCCCNC(=O)[C@H]([C@@H](C)CC)n3cc(CCCCN=C(N)N)nn3)CC2)nc(N2CCN(C(=O)CCCCCCCCCCNC(=O)[C@@H]([C@H](C)O)n3cc(C)nn3)CC2)n1,.,23µM*,1%,-3%,?
Cc1ccc([N+](=O)[O-])c(C(=O)N/N=C/c2cccs2)c1,-1%,9.2µM*,2%,0%,-3%
Cc1cc(C)n2nc(SCC(=O)c3cc(C)n(CC4CCCO4)c3C)nc2n1 (configuration not stated),-3%,10µM*,2%,2%,-5%
COc1ccc(-c2nnc(COc3ccc4ccccc4c3)o2)cc1OC,-10%,23µM*,-1%,4%,.
Nc1c(S(=O)(=O)c2ccccc2)c2nc3ccccc3nc2n1Cc1ccco1,-1%,26µM*,0%[38.3 µM],0%,?
Cc1cc2nc(N3CCC(NC(C)c4nc(-c5ccccn5)no4)CC3)nc(C)c2cc1C (configuration not stated),.,.,0%,.,.
O=C(N/N=C/c1ccc([N+](=O)[O-])o1)c1ccc(O)cc1,-3%,21µM*,?,-2%,21µM*
COc1ccc(-c2ccc3c(c2)S(=O)(=O)c2cccc(C(=O)NCc4cccc(OC(F)(F)F)c4)c2C3=O)cc1OC,.,?,4.5µM*,0%,-9%
COc1ccc(-c2noc(-c3ccc(N4CCC(C)CC4)c([N+](=O)[O-])c3)n2)cc1OC,1%,21µM*,2%,0%,-17%
N#Cc1cc2sc3nnc(-c4ccncc4)n3c2cc1C#N,-1%,6.5µM*,1%,?,-26%
Nc1cccc(C(=O)OCC(=O)Nc2cccc3c2C(=O)c2ccccc2C3=O)c1,0%,?,?,2%,-17%
O=C1CCc2cc(S(=O)(=O)Nc3cccc4ccccc34)ccc2N1,.,?,.,.,9%
COc1ccc(OC)c(CNn2c(-c3cccc(C)c3)nc3ccccc3c2=O)c1,1%,18µM*,0%[38.3 µM],-1%,-14%
COc1ccccc1Nc1nn2c(=O)c3ccc(C(=O)NCCc4ccccc4)cc3nc2s1,7%,18µM*,7%,3%,8.2µM*
CC(CCc1ccc(O)cc1)NC(c1ccccc1)c1ccc(Cl)cc1 (configuration not stated),.,23µM*,-2%,0%,?
SMILES,Epigenetic derep,Nrf2 block,PINK1 expr mod,Nrf2 ARE act,A549 viability
COc1ccccc1C1CN(Cc2cccc(OCCO)c2)Cc2ccccc2O1 (configuration not stated),.,.,0%,.,.
Cc1ccc(N(C(=O)CCl)C(C(=O)NC2CCCCC2)c2cccnc2)cc1C (configuration not stated),0%,-10%,-1%,14µM*,-7%
O=C1CC(C(=O)Nc2ccc(Br)cc2)S/C(=N\N=C\c2ccco2)N1 (configuration not stated),-3%,-7%,15%,6.3µM*,-2%
Cc1cc(NC(=O)c2sc(Nc3ccc(F)c(Cl)c3)nc2N)no1,0%,?,10%,3%,-11%
COC(=O)c1cccc(C(=O)NCc2nc(-c3ccccc3NC(C)=O)oc2C)c1,.,.,0%,.,.
COc1ccc(C2NC(=O)NC(C)=C2C(=O)Nc2cc(C)cc(C)c2)c(OC)c1 (configuration not stated),0%,-11%,0%,0%,-1%
Cc1csc(NC(=O)CSc2nnc(-c3ccoc3C)o2)n1,4%,28%,-1%,5%,-5%
COc1ccc2c(c1)c1nc3ccccc3nc1n2CCn1c(=O)oc2ccccc21,0%,1%,4µM*,0%,1%[1.84 µM]
CNc1snc(C)c1C(=O)OCC(=O)c1ccc(Cl)cc1,.,?,9%,6%,3%
Cc1ccccc1CS(=O)(=O)Cc1ccc(C(=O)NCCc2ccc(Cl)cc2)o1,0%,.,2%,-3%,-25%
Fc1cccc(NC(=S)NC2CCCCCCC2)c1,.,-5%,16µM*,0%,7%
COc1cc(=O)n2c(c1C(=O)N(C)Cc1ccsc1)CCN(Cc1c(C)nn(C)c1Cl)CC2,.,.,1%,.,.
CCN(CC)c1ccc2cc(/C(N)=N/NC(=O)c3cccs3)c(=O)oc2c1,6.3µM*,.,.,.,.
O=C(Nc1cccc(C(F)(F)F)c1)Nc1ccc(N2CCCC2)c(S(=O)(=O)Nc2ccccc2Cl)c1,-3%,3.3µM*,?,0%,?
CCOC(=O)c1[nH]c(C)c(C(=O)OCC(=O)NC(=O)NC(C)(C)C)c1C,1%,10%,-2%,0%,.
Cc1ccccc1-c1n[nH]c(=S)n1/N=C/C=C/c1ccco1,0%,?,0%,13µM*,-4%
Cc1ccc(C2=NC(C(F)(F)F)(C(F)(F)F)c3c(n(-c4ccc(F)cc4)c(=O)[nH]c3=O)N2)cc1,0%,21µM*,40µM*,0%,-13%
COc1ccc(C(=O)NCCc2nnc3n2CCN(CC2CC=CCC2)CC3)cc1 (configuration not stated),.,.,0%,.,.
CCOc1ccccc1OCC(=O)OCC(=O)c1c(N)n(CC(C)C)c(=O)n(C)c1=O,.,?,2%,3%,-1%
O=C(Cn1cncn1)N1CCOc2ccc(CN3CCN(c4ccccc4)CC3)cc2C1,.,.,0%,.,.
CC(=O)N1c2ccc(S(=O)(=O)NCC3CCC(C(=O)Nc4cccc(C)c4)CC3)cc2CC1C (configuration not stated),-2%,?,0%,6%,-2%
